# Most compounds without a hit are left out; they make up all but 1.6% or so of the library.
# Mito fusion yeast – qHTS Assay for Small Molecule Inhibitors of Mitochondrial Division or Activators of Mitochondrial Fusion. S. cerevisiae fusion-defective mutant growth rescue, CellTiterGlo 48 h. 320,000 compounds, 0.23% hits. Potency, µM (series often up to 46.1 µM), without a hit: at the top dose growth rescue (activation), usual class: activators; also: % of control where 0% means no effect; nearly all actives have a fitted effect of over 45% in size
#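 Temperature-sensitive fusion-defective S. cerevisiae (e.g. fzo1-1, mgm1-5) were grown with compound in YPEG medium (3% ethanol, 3% glycerol) for 48 hours at 37C. Growth rescue was measured as viability by CellTiterGlo luminescence after 10 minutes at ambient.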
# FUS yeast rescue – qHTS for Suppressors of FUS Proteinopathy: Primary screen using FUS-linked yeast assay | S. cerevisiae FUS-expressing, growth rescue, OD600, 24 h | Potency, µM (highest dose often 76.6 µM), usual class: activators | 390,000 compounds, 0.24% hits;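 also: plate controls were DMSO vehicle for no effect and reference control for full effect; nearly all actives have a fitted effect of over 55% in size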
#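 Read-out: OD at 600 nm after 24hr at 30C, reporting rescue of FUS-induced yeast toxicity. Cells at OD 0.005 in galactose (2%) minimal medium; compounds tested in a dilution series; CP55940 titration from 92uM final as control.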
# gsp agonist – qHTS for Agonist of gsp, the Etiologic Mutation Responsible for Fibrous Dysplasia/McCune-Albright Syndrome: qHTS | gsp mutant cells, cAMP HTRF, 30 min | Potency, µM (doses to about 76.9 µM), for the others: top-dose activation (cAMP increase), usual class: activators | 340,000 compounds, 0.13% hits | AID 624287, 2012; active = well fitted activation curve with a large enough effect; inconclusive = small, poorly fitted or top-dose-only effect, or another doubt; inactive = no such curve, though single readings can be large or run the other way; cell line not stated here;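 also: phosphodiesterase inhibitor Ro 20-1724 added with compounds to block cAMP breakdown; nearly all actives have a fitted effect of over 60% in size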
#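 Cells in DMEM/10% FBS with G418 were pretreated with compounds in DMSO plus […] (300 uM stock) for 30 min at 37C. cAMP was measured by HTRF (cAMP-d2 plus anti-cAMP antibody-K) after 30 min at room temperature.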
# gsp antag – qHTS for Antagonists of gsp, the Etiologic Mutation Responsible for Fibrous Dysplasia/McCune-Albright Syndrome: qHTS | Potency, µM (doses to about 76.9 µM), inactives show at the highest dose activity change, negative = inhibition, most hits filed as inhibitors | 340,000 compounds, 0.4% hits | gsp-mutant cells, cAMP HTRF, 30 min; calls by dose curve; cell line not stated here;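 also: intracellular cAMP measured with PDE inhibitor Ro 20-1724 present during compound exposure; % is scaled to controls: 0 for no effect and ±100 for the full control effect; nearly all actives have a fitted effect of over 65% in size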
#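 Cells, 2000/well, grown 16–24 h in DMEM 10% FBS with 0.5 mg/ml G418, then compounds plus […] (300 uM addition stock), 30 min at 37C. cAMP read by HTRF (cAMP-d2 and anti-cAMP antibody-K in lysis buffer) after 30 min RT.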
# ALOX12 inh – Primary qHTS assay for inhibitors of human arachidonate 12S-lipoxygenase (ALOX12): Round 2. purified 12hLO, xylenol orange hydroperoxide absorbance. Potency, µM (series often up to 108 µM), without a hit: at the highest dose activity change, negative = inhibition, most hits filed as inhibitors. 580,000 compounds, 1.1% hits; also: % is scaled to controls: 0 for no effect and ±100 for the full control effect
# Target sequence (P18054 whole entry, looked up): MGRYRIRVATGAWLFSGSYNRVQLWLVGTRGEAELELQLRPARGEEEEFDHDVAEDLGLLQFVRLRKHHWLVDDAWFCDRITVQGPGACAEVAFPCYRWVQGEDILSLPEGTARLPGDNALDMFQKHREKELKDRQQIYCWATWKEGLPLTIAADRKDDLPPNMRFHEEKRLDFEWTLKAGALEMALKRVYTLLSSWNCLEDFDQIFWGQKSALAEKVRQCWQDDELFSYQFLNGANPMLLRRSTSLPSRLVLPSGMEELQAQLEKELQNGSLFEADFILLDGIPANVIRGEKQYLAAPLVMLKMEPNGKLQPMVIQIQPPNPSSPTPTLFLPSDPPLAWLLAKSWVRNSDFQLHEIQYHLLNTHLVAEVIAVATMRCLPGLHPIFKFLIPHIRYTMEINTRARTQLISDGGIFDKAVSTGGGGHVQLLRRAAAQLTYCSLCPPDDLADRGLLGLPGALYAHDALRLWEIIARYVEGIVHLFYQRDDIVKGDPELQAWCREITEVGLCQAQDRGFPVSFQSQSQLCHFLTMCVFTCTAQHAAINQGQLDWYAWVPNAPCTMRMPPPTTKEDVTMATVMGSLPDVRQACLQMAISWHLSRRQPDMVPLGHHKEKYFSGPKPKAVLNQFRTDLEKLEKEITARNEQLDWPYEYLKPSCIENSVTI
#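 Purified human 12hLO at 150 nM in 25 mM Hepes, 0.01% Triton X-100, pH 7.0, preincubated 15 min at room temperature with compound. Reaction started with 40 uM arachidonic acid, 30 min at room temperature. Hydroperoxide measured by Fe-xylenol orange, 573/405 nm absorbance ratio.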
# Numbers without * were called inactive; i = inactive; ? = inconclusive; / = no result shown; ! = a repeat was not active; [ ] = remark or other dose. Unless noted, calls follow the shape of the dose curve; as a rule, active = well fitted curve in the direction sought with a large enough effect; inconclusive = small, poorly fitted or top-dose-only effect, or another doubt; inactive = no such curve, though single readings can be large; an effect the other way counts as inactive or inconclusive. Potency is read from the fitted curve at half-maximal effect.
SMILES,Mito fusion yeast,FUS yeast rescue,gsp agonist,gsp antag,ALOX12 inh
C=CC[C@@H](CC(=O)N[C@H](CO)Cc1ccccc1)C(=O)N[C@H](COC(=O)[C@@H](CC=C)CC(=O)OC(C)(C)C)Cc1c[nH]c2ccccc12,/,?,-28.6%,-18.9%,-2.1%
CCc1ccc2oc(=O)cc(-c3oc4ccccc4c3NC(=O)C3CC3)c2c1,/,/,/,/,7.94µM*
COCCCNC(=S)N1CCN(c2nc(-c3ccc(Cl)cc3)cs2)CC1,/,i,?,/,-5.6%
O=C(Nc1nc2ccc(S(=O)(=O)N3CCCCC3)cc2s1)c1ccncc1,12.6%,35.5µM*,-3.8%,-30.8%,16.8%
COc1ccc(NC(=O)N(C)C[C@H]2Oc3c(NC(=O)c4ccncc4)cccc3C(=O)N([C@H](C)CO)C[C@@H]2C)cc1,/,i,0.0%,6.5%,-4.2%
O=C(NNC(=O)c1ccc[nH]1)Nc1cccc(C(F)(F)F)c1,-0.7%,i,5.3%,4.5%,432.6%
CCN(CC)CCNC(=S)NC(=O)c1cn(-c2ccccc2)nc1-c1ccc(OC)cc1,-2.2%,i,-21.6%,1.9%,44.7µM*
COC(=O)[C@]12C[C@H](CC(=O)N3CCCCC3)C(=O)N(Cc3ccc(Cl)cc3Cl)C1=C[C@H](C(C)C)O[C@@H]2C1CC1,/,i,/,/,/
COc1ccc(/C=C2\N=C(SC)SC2=O)cc1C,/,/,/,/,-48.1%
CC(=O)C1(O)C(C)CC2C3CC=C4CC(O)CCC4(C)C3CCC21C (configuration not stated),/,i,?,6.7%,-19.5%
CC(=O)NC1(C)CCCN(Cc2cccc(-c3ccc4c(ccn4C)c3)c2)C1 (configuration not stated),/,/,/,/,35.5µM*
Cc1cccc(N2CCN(C(=O)COc3cccc4c3OC(C)(C)C4)CC2)c1C,15.8µM*,?,?,?,-7.8%
CC1CCN(C(=O)CSc2nc3ccccc3nc2Cc2ccccc2)CC1,/,?,/,/,3.1%
Cc1ccc(S(=O)(=O)SC/C=C/CSS(=O)(=O)c2ccc(C)cc2)cc1,/,/,?,?,0.708µM*
COc1ccccc1CCC(=O)N1CCC2(CC1)NC(=O)N(c1cccc(F)c1)N2,/,/,/,/,10µM*
CC(C)NC(=S)NC(=O)c1ccc(-c2ccccc2)cc1,8.6%,i,-14.3%,-8.7%,15.8µM*
O=C(O)Cc1sc(Nc2cccc3ccccc23)nc1-c1ccccc1,12.1%,i,13.5%,-25.3%,?
Cc1ncc(CO)c(/C=N/NC(=S)Nc2ccc(Cl)c(Cl)c2)c1O,-1.5%,i,-161.7%,-4.6%,44.7µM*
Cc1cc(F)ccc1-c1cc(C(=O)Nc2ccccc2)[nH]n1,/,i,/,/,22.3%
CNc1nc(-c2ccc(NC(C)=O)cc2F)cs1,/,/,/,/,31.6µM*
Cc1cc(C)c2c(=O)n(CC(=O)Nc3cccc(Cl)c3C)sc2n1,-22.6%,i,3.8%,2.1%,0.708µM*
O=C(Cc1ccccc1)NNC(=O)c1ccccc1C(=O)O,5.5%,i,?,11.2µM*,4.2%
COC(=O)c1c(NS(=O)(=O)c2cccs2)sc2c1CCCC2,5.2%,i,-6.1%,22.4µM*,?
Cc1ccc(-n2ccnc2SC2CCCCC2=O)cc1C (configuration not stated),/,/,/,/,-14.3%
COc1ccc(-c2nn(-c3ccccc3)cc2C(=O)Nc2ccc(C(=O)O)cc2)cc1OC,14.2%,i,-8.9%[15.4 µM],-9.9%,11.5%
SMILES,Mito fusion yeast,FUS yeast rescue,gsp agonist,gsp antag,ALOX12 inh
Nc1nccnc1C(=O)NCCNc1ccc(C(F)(F)F)cn1,/,/,/,/,65.0%
COc1ccc(S(=O)(=O)Oc2ccc3c(c2)O/C(=C\c2cccc(OC)c2)C3=O)cc1,/,/,/,/,-0.4%
Cc1ccc(S(=O)(=O)N2[C@@H](c3ccc(C(C)(C)C)cc3)C(C(=O)O)=CC[C@H]2c2cccc(Cl)c2)cc1,/,i,/,-12.1%,-83.3%
CC(C)=CCc1c(O)cc2oc3c(CC=C(C)C)c(O)c(O)c(CC=C(C)C)c3c(=O)c2c1O,-14.8%,i,?,31.6µM*,?
C#CCOCCOCCOCCNc1nc(N2CCN(C(=O)CCCCCCCCCCNC(=O)[C@H](CCCCN)n3cc(C[C@@H](C)CC)nn3)CC2)nc(N2CCN(C(=O)CCCCCCCCCCNC(=O)[C@H](CCCCN)n3cc(C[C@@H](C)CC)nn3)CC2)n1,/,?,/,-21.7%,/
Cc1ccccc1/C=N/NC(=O)c1cccnc1,-0.1%,i,-22.8%,2.4%,?
NC(=O)c1ccccc1OCc1cccc(C(F)(F)F)c1,/,/,/,/,31.0%
CCOCCCNC(=S)N1CCN(c2nc(-c3ccccc3)cs2)CC1,-0.4%,i,-59.5%,50.1µM*,18.2%
Cc1ccc(-c2[nH]c(-c3ccccc3)nc2SCC(=O)Nc2nccs2)cc1,/,/,/,/,5.1%
Cc1nn(-c2ccc(Cl)nn2)c2c1C(c1ccc(O)cc1)CC(=O)N2 (configuration not stated),/,/,/,/,-4.6%
CSc1oc(-c2ccco2)nc1S(=O)(=O)c1ccc(C)cc1,10.0%,i,?,2.2%,?
Cc1ccsc1C=Nc1ccc(-c2ccc(N=Cc3sccc3C)cc2)cc1,/,/,/,/,-15.7%
O=C(Nc1nc(-c2ccccc2)cs1)c1ccc2c(=O)n3c(nc2c1)CCCCC3,26.9%,i,-76.3%,39.8µM*,-3.6%
CCCc1nc(C)cc(N2CCC(NCCc3ccc(Cl)cc3)CC2)n1,/,/,/,/,8.91µM*
COc1ccc(OC)c(NC(=O)Cc2c(C)c3ccc(O)c(C)c3oc2=O)c1,/,/,/,/,9.2%
O=C(CSc1ccc2ccccc2c1)c1ccc2c(c1)CCC2,/,/,/,/,35.5µM*
Cc1ccc(S(=O)(=O)SCCCSS(=O)(=O)c2ccc(C)cc2)cc1,/,/,-0.3%,-20.3%,1.78µM*
CSc1oc(-c2ccco2)nc1S(=O)(=O)c1ccccc1,2.1%,i,12.5%,-2.2%,35.5µM*
COc1ccc(NC(=O)C(CC(C)C)N2Cc3ccccc3C2=O)cc1Cl (configuration not stated),/,/,/,/,4.2%
O=C(O)c1ccc(/C=N/Nc2cccc(C(F)(F)F)c2)cc1,0.7%,i,-4.2%[15.4 µM],-9.3%,44.7µM*
COc1ccc(NC(=O)/C(C#N)=C\c2ccc(-c3cc(C(=O)O)ccc3C)o2)cc1,8.4%,i,-24.1%,44.7µM*,0.0%
CC(C)n1c(=O)[nH][nH]c1=S,-1.2%,i,13.2%[15.4 µM],3.5%,35.5µM*
CC(=O)Nc1ccc(-c2csc(Nc3ccc(O)c(C(=O)O)c3)n2)cc1,/,/,/,/,39.8µM*
CCCOC(=O)c1ccc(-c2c(C)noc2-c2ccc(OC)cc2O)o1,6.9%,i,5.1%,31.6µM*,?
COc1ccc(-c2cc(NC=O)c3ncc(-c4ccc(OC)c(OC)c4)n3c2)c(OC)c1,/,?,/,/,56.2µM*
CCOC(=O)c1sc(NC(=O)C[C@H]2NC(=O)c3ccccc3NC2=O)nc1C,/,/,/,/,-1.0%

# Bioassay records as filed in PubChem.
